Data on ten compounds can be found in PubChem BioAssay (Tox21).

Experiment [1] is described as follows: qHTS assay to identify small molecule agonists of the NFkB signaling pathway - cell viability counter screen (AID 1159515; calls by dose curve; note: nearly all actives have a fitted effect of over 55% in size; note: potency is the fitted concentration of half-maximal effect). The gist of the method:
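Parallel cytotoxicity counter screen in ME-180 cells carrying an NFkB-response-element beta-lactamase reporter, 2,000 cells/well. Compound exposure lasted 5 hr at 37 C, 5% CO2. Cell viability was quantified by CellTiter-Glo luminescence.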

Experiment [2] in a line: qHTS assay to identify small molecule agonists of the endoplasmic reticulum stress response signaling pathway - cell viability counter screen (AID 1159517; calls by dose curve; note: nearly all actives have a fitted effect of over 50% in size; note: potency is the fitted concentration of half-maximal effect). The gist of the method: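 After overnight attachment, ESRE-bla HeLa cells were treated with Tox21 library compounds for 5 hr. CellTiter-Glo luminescence, read 30 min post-addition at room temperature, reported viability.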

Experiment [3] is described as follows: qHTS assay to identify small molecule antagonists of the retinoid-related orphan receptor gamma (ROR-gamma) signaling pathway - cell viability counter screen (AID 1159520). Note: nearly all actives have a fitted effect of over 50% in size. Note: potency is the fitted concentration of half-maximal effect. The gist of the method: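 Cytotoxicity was read from cellular ATP (CellTiter-Glo luminescence) after 16 hr at 37 C with 1 uM doxycycline induction. The inducer was added 2 hr after compound transfer to Tet-on ROR gamma CHO cells.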

In experiment [4] the target is Nuclear receptor ROR-gamma (Homo sapiens) (UniProt P51449). Description: qHTS assay to identify small molecule antagonists of the retinoid-related orphan receptor gamma (ROR-gamma) signaling pathway (AID 1159521; note: nearly all actives have a fitted effect of over 50% in size; note: potency is the fitted concentration of half-maximal effect). The gist of the method: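 Test compounds were applied to Tet-on RORγ CHO cells 2 h ahead of doxycycline hyclate (1 uM final). Luciferase reporter activity was quantified by luminescence after 16 h at 37 C and 5% CO2.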
Background: qHTS replaces the single test concentration by a dilution series.

A short description of experiment [5]: qHTS assay to identify small molecule agonists of the AP-1 signaling pathway - cell viability counter screen (AID 1159525; calls by dose curve; note: nearly all actives have a fitted effect of over 55% in size; note: potency is the fitted concentration of half-maximal effect). The gist of the method:
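Intracellular ATP by Cell Titer Glo luminescence (30 min, RT) in the same ME-180 AP-1-bla wells after the 5 h compound exposure at 37 °C. Normalised to tetra n-octyl ammonium bromide and DMSO controls.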

Experiment [6] can be described thus: qHTS assay to identify small molecule antagonists of the retinoid acid receptor (RAR) signaling pathway - cell viability counter screen (AID 1159551). Note: nearly all actives have a fitted effect of over 35% in size. Note: potency is the fitted concentration of half-maximal effect. The procedure, abridged:
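ATP-based viability, C3RL4 cells, 6 h at 37 C with 1 uM final retinol co-added after compound; luminescence read 30 min post CellTiter-Glo, RT.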

Experiment [7] is described as follows: qHTS assay to identify small molecule agonists of the RXR signaling pathway - cell viability counter screen (AID 1159529). Note: nearly all actives have a fitted effect of over 50% in size. Note: potency is the fitted concentration of half-maximal effect. The procedure, abridged:
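Compounds dissolved in DMSO were pinned onto HEK 293T cells carrying a beta-lactamase reporter under RXR-alpha control and incubated 16 hr. Cytotoxicity was then quantified by CellTiter-Glo luminescence.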

Experiment [8] can be described thus: qHTS assay to identify small molecule antagonists of the retinoic acid receptor (RAR) signaling pathway (AID 1159552; note: nearly all actives have a fitted effect of over 50% in size; note: potency is the fitted concentration of half-maximal effect). The gist of the method: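 Test chemicals and DMSO controls were pin-transferred onto C3RL4 cells a day after seeding; retinol (1 uM final) followed at once. Luminescent reporter output was quantified after 6 hr of co-incubation and 30 min with detection reagent.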

Experiment [9] can be described thus: qHTS assay to identify small molecule agonists of the retinoic acid receptor (RAR) signaling pathway (AID 1159553). The gist of the method:
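Quantitative high-throughput format: the Tox21 10K library was tested on C3RL4 RARE-luciferase cells for 6 hr at 37 C and 5% CO2, with luminescence measured after a 30 min room-temperature reagent step.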

Experiment [10] is described as follows: qHTS assay to identify small molecule antagonists of the estrogen related receptor (ERR) signaling pathway (AID 1224819). The gist of the method:
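ERR reporter cell line (NTP) plated at 2,000 cells/well, settled 6 h at 37C/5% CO2, then exposed to LOPAC compounds for 18 h at 37C. One-Glo luciferase luminescence read after 30 min at room temperature.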

Experiment [11] can be described thus: qHTS assay to identify small molecule agonists of the estrogen related receptor (ERR) signaling pathway (AID 1224820). The gist of the method: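 Luminescence readout (One-Glo, 30 min RT) from NTP-supplied ERR cell line exposed to compounds for 18 h at 37 C. Cells seeded 2,000 per well and pre-incubated 6 h before pin-tool compound transfer.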
Experiment [12] is described as follows: qHTS assay to identify small molecule agonists of the estrogen related receptor signaling pathway with the pleiotropic PPARgamma coactivator (PGC) (AID 1224823). The procedure, abridged: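 Luminescence readout (One-Glo, 30 min RT) from PGC/ERR cell line treated 18 h at 37 C with pin-tool-delivered DMSO compound solutions; cells plated 6 h before dosing. Quantitative HTS format.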

A short description of experiment [13]: qHTS assay to identify small molecule agonists of the vitamin D receptor (VDR) signaling pathway - cell viability counter screen (AID 743224). Note: nearly all actives have a fitted effect of over 50% in size. Note: potency is the fitted concentration of half-maximal effect. The procedure, abridged: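 Compounds were pin-transferred onto VDR-bla cells plated 4 h earlier; following 16 h incubation at 37C, cell viability was quantified by CellTiter-Glo luminescence after 30 min at room temperature.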

Experiment [14] in a line: qHTS assay to identify small molecule antagonists of the vitamin D receptor (VDR) signaling pathway - cell viability counter screen (AID 743225). Note: nearly all actives have a fitted effect of over 50% in size. Note: potency is the fitted concentration of half-maximal effect. The gist of the method: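 Compounds were pinned onto VDR-bla HEK 293T cells together with 1-alpha,25-dihydroxyvitamin D3 at 3 nM final. After 16 h at 37C and 5% CO2 plus the reporter readout, cell viability was measured by CellTiter-Glo luminescence (30 min, room temperature).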

In experiment [15] the target is Retinoic acid receptor RXR-alpha (Homo sapiens) (UniProt P19793). Description: qHTS assay to identify small molecule agonists of the RXR signaling pathway (AID 1159527; calls by dose curve; note: nearly all actives have a fitted effect of over 35% in size). The procedure, abridged:
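Using 9-cis retinoic acid as the reference agonist, chemicals were tested in HEK 293T cells […] for 16 hr; substrate loading lasted 2 hr at room temperature.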

The nature of experiment [16]: qHTS assay to identify small molecule agonists of the AP-1 signaling pathway (AID 1159526; calls by dose curve).

Inconclusive results are not listed. Activity calls are given as the source filed them. Unless noted, calls come from the whole dose curve; as a rule, active = well fitted curve in the direction sought with a large enough effect in the repeat runs; inconclusive = weak or mixed curves; inactive = no such curve, though single readings can be large; an effect the other way counts as inactive or inconclusive.

Retinoic acid receptor RXR-alpha (Homo sapiens), sequence (P19793 whole entry, looked up): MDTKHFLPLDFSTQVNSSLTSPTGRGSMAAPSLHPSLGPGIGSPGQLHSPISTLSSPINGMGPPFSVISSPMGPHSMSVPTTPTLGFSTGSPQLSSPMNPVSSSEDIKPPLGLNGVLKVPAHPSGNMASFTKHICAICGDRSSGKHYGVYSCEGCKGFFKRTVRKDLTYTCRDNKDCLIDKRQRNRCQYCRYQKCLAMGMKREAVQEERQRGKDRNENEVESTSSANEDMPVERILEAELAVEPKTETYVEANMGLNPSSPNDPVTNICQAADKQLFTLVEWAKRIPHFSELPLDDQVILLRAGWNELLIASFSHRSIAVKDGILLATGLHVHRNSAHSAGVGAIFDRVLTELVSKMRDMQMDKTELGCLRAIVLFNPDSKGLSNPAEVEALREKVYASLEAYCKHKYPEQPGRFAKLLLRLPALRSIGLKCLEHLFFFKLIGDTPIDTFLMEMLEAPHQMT

As for `Nc1ccc2c3c(cccc13)-c1ccccc1-2`, the Potency entry in experiment [1], in experiment [2], in [3], in experiment [4], in experiment [5] and in [6] was “inactive” each time.
Regarding `OCCN(CCO)c1nc(N2CCCCC2)c2nc(N(CCO)CCO)nc(N3CCCCC3)c2n1`, the Potency result in [1], in [2], in experiment [3], in [4], in experiment [5] and in experiment [7] was “inactive” each time. In addition, the Potency result in experiment [6], in experiment [8] and in [9] was “inactive” throughout. Also, the Potency in experiment [10] is 11.9 µM (active). For the same compound, the result in experiment [11] and in experiment [12] was inactive.
As for `Cc1cc(O)c(Cl)c(C)c1Cl`, the Potency in experiment [13] was 43.6 µM (active); in [14], 38.9 µM (active); in experiment [1], 54.9 µM (active); in experiment [2], 54.9 µM (active). The Potency entry in experiment [3], in experiment [4], in [5], in experiment [15], in [6] and in experiment [8] was “inactive” throughout.
Turning to `CCCN(CCC)c1c([N+](=O)[O-])cc(C(F)(F)F)c(N)c1[N+](=O)[O-]`, the Potency in experiment [13] is 13.8 µM (active); in [14], 21.8 µM (active); in [1] it was 24.5 µM (active); in [2], 43.5 µM (active); in experiment [3], 30.5 µM (active); in experiment [4] it was 21.6 µM (active). For the same compound, the Potency was 13.8 µM (active) in experiment [5], 13.8 µM (active) in experiment [7], 60.9 µM (active) in [6] and 30.5 µM (active) in experiment [8].
Turning to `CCCCCCCCn1sc(Cl)c(Cl)c1=O`, the Potency in [13] is 2.75 µM (active); in experiment [14], 6.92 µM (active); in experiment [1] it was 9.77 µM (active); in [2], 3.47 µM (active); in experiment [3], 2.73 µM (active); in experiment [4] it was 4.86 µM (active). In addition, the Potency was 19.5 µM (active) in experiment [5], 13.7 µM (active) in [6] and 27.3 µM (active) in experiment [8].
`CCCCN1C(=O)[C@@H]([C@H](O)C2CCCCC2)NC(=O)C12CCN(Cc1ccc(Oc3ccc(C(=O)O)cc3)cc1)CC2`: the Potency result in experiment [1], in experiment [2], in experiment [3], in [4], in experiment [7] and in experiment [6] was “inactive” each time.
`CCOC(=O)O[C@]1(C(=O)OCCl)CC[C@H]2[C@@H]3CCC4=CC(=O)C=C[C@]4(C)[C@H]3[C@@H](O)C[C@@]21C`: the Potency result in experiment [13], in experiment [14], in experiment [1], in experiment [2], in experiment [3] and in experiment [4] was “inactive” each time. Further, the Potency entry in [15], in experiment [7], in experiment [6], in [8] and in experiment [9] was “inactive” each time.
Turning to `CC(C)(C)c1ccc(C(=O)O)cc1`, the Potency result in experiment [13], in experiment [14], in experiment [1], in experiment [2], in [3] and in experiment [5] was “inactive” throughout. For the same compound, the Potency result in [16], in [15], in [7], in [6], in experiment [8] and in experiment [9] was “inactive” in each case.
For `O=C(Nc1cccc(C(F)(F)F)c1)c1cc(Br)cc(Br)c1O`, the Potency was 2.19 µM (active) in [13]; 17.4 µM (active) in [14]; 54.9 µM (active) in experiment [1]; 24.5 µM (active) in experiment [2]; 10.9 µM (active) in experiment [3]; 1.37 µM (active) in experiment [4]. In [7], the Potency was 21.9 µM (active). Also, the Potency result in [8] and in experiment [9] was “inactive” in each case.
For `C[C@]12CCC(=O)C=C1CC[C@@H]1[C@@H]2[C@@H](O)C[C@@]2(C)[C@H]1CC[C@]2(O)C(=O)COC(=O)CCC(=O)O`, the Potency entry in [13], in experiment [14], in experiment [1], in experiment [2], in [3] and in experiment [5] was “inactive” throughout. Moreover, the Potency entry in experiment [16], in experiment [7] and in experiment [6] was “inactive” throughout.
